This note sets out measurements from the supplement of paper PMC7595190.

The test system of the assay is MV4-11. Kind of assay: CellTox Green cytotoxicity fluorescence relative to DMSO vehicle (fold of vehicle RFU); higher = more cell death (loss of membrane integrity), active = 2 or more. Here is the method: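 Paediatric AML cell lines (MV4-11, CMK, Kasumi-1; 4x10^4 cells/well, 96-well) treated with single compounds from the Selleckchem apoptosis library at 0.01, 0.1 and 1 µM. Cytotoxicity was read with CellTox Green (RFU, Ex 485/Em 520) at 24, 48 and 72 h and normalised to the 0.1% DMSO vehicle. Normalised RFU >= 2 was taken as a successful, cell-killing treatment.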

Structures are written as SMILES. A number with no mark means an inactive call.

As to `O=C1NC(=NCc2cccs2)S/C1=C\c1ccc2ncccc2c1`, the “CellTox Green cytotoxicity fluorescence” value is, setting by setting: (0.01 µM, 24 h) 0.976; (0.01 µM, 48 h) 0.968; (0.01 µM, 72 h) 0.981; (0.1 µM, 24 h) 0.997; (0.1 µM, 48 h) 0.979; (0.1 µM, 72 h) 0.955. Further, the “CellTox Green cytotoxicity fluorescence” value by setting is: (1 µM, 24 h) 1.05; (1 µM, 48 h) 1.12; (1 µM, 72 h) 1.15.

Turning to `CC(=O)N1c2ccc(-c3ccc(C(=O)O)cc3)cc2[C@H](Nc2ccc(Cl)cc2)C[C@@H]1C`, the “CellTox Green cytotoxicity fluorescence” value reads like this: (0.01 µM, 24 h) 0.931; (0.01 µM, 48 h) 0.997; (0.01 µM, 72 h) 1.17; (0.1 µM, 24 h) 0.975; (0.1 µM, 48 h) 1.43; (0.1 µM, 72 h) 2.03 (active). Besides, the “CellTox Green cytotoxicity fluorescence” value by setting is: (1 µM, 24 h) 1.09; (1 µM, 48 h) 1.87; (1 µM, 72 h) 2.28 (active).

Turning to `CC[C@@]1(O)C(=O)OCc2c1cc1n(c2=O)Cc2cc3cc(O)ccc3nc2-1` [(S)-10-Hydroxycamptothecin], the “CellTox Green cytotoxicity fluorescence” value (0.01 µM, 24 h) was 1.01; the “CellTox Green cytotoxicity fluorescence” value (0.01 µM, 48 h) was 1.35; the “CellTox Green cytotoxicity fluorescence” value (0.01 µM, 72 h) is 1.89; the “CellTox Green cytotoxicity fluorescence” value (0.1 µM, 24 h) was 1.09; the “CellTox Green cytotoxicity fluorescence” value (0.1 µM, 48 h) was 1.65; the “CellTox Green cytotoxicity fluorescence” value (0.1 µM, 72 h) is 1.93. Moreover, the “CellTox Green cytotoxicity fluorescence” value is, setting by setting: (1 µM, 24 h) 1.27; (1 µM, 48 h) 2.3 (active); (1 µM, 72 h) 2.45 (active).

Consider `CC(=O)O/N=C1/C(c2c(O)[nH]c3cc(Br)ccc23)=Nc2ccccc21` [BIO-acetoxime], for which the “CellTox Green cytotoxicity fluorescence” value is 1.7 (0.01 µM, 24 h); 1.57 (0.01 µM, 48 h); 1.56 (0.01 µM, 72 h); 1.03 (0.1 µM, 24 h); 1.11 (0.1 µM, 48 h); 1.17 (0.1 µM, 72 h). Besides, the “CellTox Green cytotoxicity fluorescence” value is 1.02 (1 µM, 24 h); 1.2 (1 µM, 48 h); 1.36 (1 µM, 72 h).
